The record followed here is PubChem BioAssay.

Activity calls are given as the source filed them. Unless noted, how the calls were made is not given here.

Assay [1] is described as follows: HepG2 liver cancer cell viability effects, profiling panel, resazurin fluorescence, 24 h, PK04 Diversity Set (AID 1172). Further: test concentration not given here. As to conditions: higher = more signal. A general note: The colour change of resazurin is a common sign of viable cells or microbes.
Assay [2] in a line: basal S. cerevisiae growth modulation, no modifier, primary screen, OD600, strain BY4716, 24 h, basal condition (AID 1173). As to conditions: OD600, 24 h, higher = more signal, called active from +8 up or from −8 down.
Assay [3] in a line: MM1S myeloma cell viability, profiling panel, resazurin fluorescence, basal, 24 h, PK04 Diversity Set (AID 1174). Further: test concentration not given here. As to conditions: higher = more signal, called active from +8 up or from −8 down.
In assay [4] the target is Dihydroorotate dehydrogenase (quinone), mitochondrial (Plasmodium falciparum (isolate 3D7)) (UniProt Q08210). The assay can be described thus: PfDHODH enzyme inhibitors, primary screen, biochemical, C-terminal His tag, absorbance 600 nm (AID 1175).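 Further: recombinant parasite enzyme with a five histidine tag at its C terminus; test concentration not given here.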 Conditions: DCIP absorbance 600 nm, higher = more signal, called active from +8 up or from −8 down.
Assay [5] is described as follows: P. aeruginosa biofilm formation inhibitors, primary screen, strain PAO1, LB-PBS medium, absorbance 600 nm (AID 1176). Further: test concentration not given here. As to conditions: P. aeruginosa PAO1 growth/biofilm, A600, 12 h; higher = more signal.
A short description of assay [6]: S. cerevisiae RM11-1a growth modifiers, primary screen, strain RM11-1a, OD600, basal, 24 h (AID 1177).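 Further: cultures grown under basal conditions with no added stressor; test concentration not given here.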 Conditions: OD600, 24 h, higher = more signal, called active from +8 up or from −8 down.
Assay [7] in a line: E. coli acrAB mutant growth effects, primary screen, E. coli filamentation inducers, strain DRC39, OD650, 24 h (AID 1178).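 Further: growth measured as culture turbidity by optical density at 650 nm; test concentration not given here.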 As to conditions: higher = more signal, called active from +8 up or from −8 down.
The nature of assay [8]: E. coli acrAB mutant growth effects, primary screen, E. coli filamentation inducers, strain DRC39, OD650, 48 h (AID 1179).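 Further: screen aims at cell division blockers that make cells filament.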 Conditions: E. coli DRC39 delta-acrAB growth, higher = more signal, called active from +8 up or from −8 down.
Assay [9] can be described thus: RPMI8226 myeloma cell viability, profiling panel, resazurin fluorescence, basal, 24 h, PK04 Diversity Set (AID 1180).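 Further: RPMI8826 multiple myeloma cell line at 5000 cells per well; test concentration not given here.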 As to conditions: higher = more signal.
Assay [10] concerns the target E3 ubiquitin-protein ligase XIAP (Homo sapiens) (UniProt P98170). The assay can be described thus: XIAP binders, primary screen, biophysical, small-molecule microarray, fluorescence 635 nm (AID 1181).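 Further: score merges 667 nm emission and signal to noise over triplicate slides.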 As to conditions: small-molecule microarray binding, higher = more signal.

Sequence of Dihydroorotate dehydrogenase (quinone), mitochondrial (Plasmodium falciparum (isolate 3D7)) (Q08210 whole entry, looked up): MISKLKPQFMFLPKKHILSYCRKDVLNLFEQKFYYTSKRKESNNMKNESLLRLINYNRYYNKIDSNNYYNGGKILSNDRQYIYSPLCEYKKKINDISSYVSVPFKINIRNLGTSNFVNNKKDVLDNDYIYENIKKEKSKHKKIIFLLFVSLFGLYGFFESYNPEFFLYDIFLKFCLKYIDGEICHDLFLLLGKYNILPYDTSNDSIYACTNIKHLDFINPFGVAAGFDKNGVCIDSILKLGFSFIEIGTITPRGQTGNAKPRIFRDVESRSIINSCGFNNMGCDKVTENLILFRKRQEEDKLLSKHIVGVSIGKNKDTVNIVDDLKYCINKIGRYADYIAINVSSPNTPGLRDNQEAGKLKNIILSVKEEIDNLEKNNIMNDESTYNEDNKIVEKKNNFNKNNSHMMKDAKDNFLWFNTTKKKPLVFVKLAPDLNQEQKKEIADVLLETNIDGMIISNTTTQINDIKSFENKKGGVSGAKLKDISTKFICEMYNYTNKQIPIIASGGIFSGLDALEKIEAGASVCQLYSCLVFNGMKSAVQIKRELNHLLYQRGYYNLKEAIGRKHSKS
Sequence of E3 ubiquitin-protein ligase XIAP (Homo sapiens) (P98170 whole entry, looked up): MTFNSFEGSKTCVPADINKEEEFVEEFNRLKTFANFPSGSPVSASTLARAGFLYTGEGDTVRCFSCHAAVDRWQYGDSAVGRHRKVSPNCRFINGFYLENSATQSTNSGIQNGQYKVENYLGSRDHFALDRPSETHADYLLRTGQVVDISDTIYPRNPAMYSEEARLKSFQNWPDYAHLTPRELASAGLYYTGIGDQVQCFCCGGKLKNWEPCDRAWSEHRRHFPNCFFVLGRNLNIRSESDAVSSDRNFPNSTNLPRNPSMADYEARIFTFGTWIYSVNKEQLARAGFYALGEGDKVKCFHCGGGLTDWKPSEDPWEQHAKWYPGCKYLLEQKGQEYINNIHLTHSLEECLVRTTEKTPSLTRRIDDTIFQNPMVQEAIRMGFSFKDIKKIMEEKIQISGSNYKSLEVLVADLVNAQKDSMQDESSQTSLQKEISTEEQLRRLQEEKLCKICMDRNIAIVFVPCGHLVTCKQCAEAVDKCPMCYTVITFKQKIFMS

As for `COc1ccc(C(=O)Nc2ccc3c(c2)[C@@]2(O[C@H](CCO)[C@@H]([Si](C)(C)c4ccc(OC)cc4)[C@@H]2C)C(=O)N3Cc2ccccc2)cc1`, the z-score in assay [1] is -2.52; in assay [2], -1.96 (inactive); in [3] it was -8.32 (active); in [5], 0.249 (inactive); in [6], 2.7 (inactive); in assay [7], -0.59 (inactive). The z-score is -0.927 (inactive) in assay [8] and -5.58 in [9]. Besides, the values for the composite z-score in [4] and in assay [10] were -0.687 (inactive) and -0.131, respectively.

As for `CC1CC/C=C\[C@H]2OC34C=CCN(c5ccc(Cl)cc5)C(=O)[C@H]3N(CCCCCCO)C(=O)[C@]4(C)C2C(=O)O1` (stereo not given in full), the z-score is 0.25 in assay [1]; -0.257 (inactive) in [2]; 0.722 (inactive) in assay [3]; -0.801 (inactive) in assay [5]; 0.268 (inactive) in [6]; 0.251 (inactive) in [7]. Further, the z-score in assay [8] is 0.732 (inactive); in assay [9] it was 0.485. Besides, the composite z-score in assay [4] is -1.1 (inactive); in assay [10] it was 1.65.

`COC(=O)[C@@]1(Cc2ccc(OC)cc2)[C@H]2c3cc(C(=O)N4CCCC4)n(Cc4ccc(C(F)(F)F)nc4)c3C[C@H]2CN1C(=O)c1ccccc1`: the z-score in [1] was -0.35; in assay [2] it was 1.37 (inactive); in assay [3], -1.07 (inactive); in assay [5], 1.08 (inactive); in assay [6], -0.809 (inactive); in assay [7], -0.886 (inactive). Also, the values for the z-score in assay [8] and in assay [9] were -0.71 (inactive) and -2.32, respectively. For the same compound, the composite z-score was -0.77 (inactive) in assay [4] and -0.02 in [10].

As to `COC(=O)[C@@]1(Cc2ccccc2)[C@H]2c3cc(C(=O)N(C)C)n(Cc4ccc(C(F)(F)F)nc4)c3C[C@H]2CN1C(=O)c1ccccc1`, the z-score in assay [1] is -0.634; in assay [2], 2.47 (inactive); in [3] it was -1.11 (inactive); in assay [5] it was 0.563 (inactive); in assay [6], 1.02 (inactive); in assay [7] it was -0.46 (inactive). The z-score in assay [8] was 0.03 (inactive); in assay [9], -0.693. Further, the composite z-score is -0.125 (inactive) in assay [4] and -0.242 in [10].

As to `C=CCOC(=O)[C@@H]1[C@H]2C(=O)O[C@H](c3ccccc3)[C@H](c3ccccc3)N2[C@H](c2ccc(OCCOC(=O)[C@H]3C[C@H]4C(=O)N5CCC[C@H]5C(=O)N4[C@H]3c3cccc(OCCO)c3)cc2)[C@@]12C(=O)Nc1ccc(I)cc12`, the z-score is 0.0829 in [1]; 2.04 (inactive) in [2]; -0.273 (inactive) in assay [3]; 3.81 (inactive) in assay [5]; 1.89 (inactive) in [6]; -0.0055 (inactive) in [7]. Besides, the z-score is -0.365 (inactive) in assay [8] and -0.166 in assay [9]. The composite z-score in assay [4] is 0.0219 (inactive); in assay [10] it was 0.0003.

Turning to `COCCCNC(=O)[C@@]1(Sc2ccc(C)cc2)CC(=O)N(Cc2ccccc2C(F)(F)F)[C@@H]1c1ccc(CO)cc1I`, the z-score in assay [1] was -1.07; in [2], -2.19 (inactive); in assay [3] it was -2.56 (inactive); in assay [5], 0.0993 (inactive); in assay [6], -1.2 (inactive); in assay [7], -0.473 (inactive). The z-score was 0.0799 (inactive) in [8] and -2.75 in [9]. The composite z-score in assay [4] was 0.0681 (inactive); in assay [10], 0.419.

With `Cc1ccc(S[C@]2(C(=O)NCCCN(C)C)CC(=O)N(C3Cc4ccccc4C3)[C@@H]2c2ccc(CO)cc2I)cc1`, the z-score in assay [1] is -0.595; in assay [2], -3.43 (inactive); in assay [3], -2.99 (inactive); in [5] it was 0.531 (inactive); in assay [6], 0.609 (inactive); in assay [7], -0.605 (inactive). Besides, the z-score is -0.623 (inactive) in assay [8] and -2.37 in assay [9]. In addition, the composite z-score in assay [4] was 0.505 (inactive); in assay [10] it was -0.0999.

Turning to `COC(=O)[C@@]1(Cc2ccc(F)cc2)[C@H]2c3cc(C(=O)N(C)C)n(C)c3C[C@H]2CN1C(=O)c1ccccc1`, the z-score in [1] was -0.476; in assay [2], 0.109 (inactive); in assay [3], -0.911 (inactive); in [5], 0.026 (inactive); in assay [6], 0.626 (inactive); in assay [7] it was -0.657 (inactive). For the same compound, the z-score in assay [8] was -0.705 (inactive); in [9] it was -0.521. Further, the results for the composite z-score in assay [4] and in assay [10] were 0.0197 (inactive) and 0.147, respectively.

With `COc1ccc(C(O)C2C=CC3C(=O)N(c4ccccc4)C(=O)C3N2Nc2ccc(C#N)cc2)cc1OCc1ccccc1` (stereo not given), the z-score was -1.74 in [1]; 0.0151 (inactive) in assay [2]; -0.829 (inactive) in [3]; 1.45 (inactive) in assay [5]; -0.396 (inactive) in assay [6]; -0.933 (inactive) in assay [7]. Moreover, the z-score in assay [8] was -0.0725 (inactive); in [9], -0.756. In addition, the results for the composite z-score in assay [4] and in assay [10] were 0.94 (inactive) and 0.44, respectively.

As for `CC(C)NC(=O)[C@@]1(c2ccc([N+](=O)[O-])cc2)CC(=O)N(CC23CC4CC(CC(C4)C2)C3)[C@@H]1c1ccc(CO)cc1`, the z-score in assay [1] was -1.21; in assay [2] it was -0.692 (inactive); in assay [3], -2.06 (inactive); in assay [5], 0.792 (inactive); in [6], 0.311 (inactive); in assay [7] it was -0.502 (inactive). The results for the z-score in assay [8] and in assay [9] were -0.655 (inactive) and -3.14, respectively. Further, the composite z-score in assay [4] was -0.257 (inactive); in assay [10], -0.0295.
